# Data from PubChem BioAssay AID720697 (Broad Institute, 2013).
# Entries with a potency or affinity are not part of this list. Records with an inconclusive call do not appear. A number with no mark means an inactive call. Active and inactive are the calls of the source.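 The calls were made as follows: active = signal loss with fitted half-maximal concentration at or below twice the top valid tested dose in every test run; inconclusive = runs disagree, flat 30 to 70% signal loss, or poor fit; inactive = all runs flat, opposite direction, or potency beyond limit.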
# Assay: general mammalian cell viability loss – inhibitor set, cherry-pick, set 2, cytotoxicity control for miR-122 modulator project, dose response (AID 720697);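 also: 0% = median of neutral control wells and -100% = MG132 positive control wells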
# Conditions: HEK293T viability, CellTiter-Glo luminescence, 48 h; series mostly up to 26 µM
Structure (SMILES),outcome,"activity change, negative = cytotoxicity"
CNC(=O)C[C@@H]1CC[C@@H]2[C@H](COc3ccc(NC(=O)c4cccc(OC)c4)cc3C(=O)N2C)O1,inactive,
CCN(C[C@H]1[C@H](c2ccccc2)[C@H](CO)N1C(=O)COC)S(C)(=O)=O,inactive,
CN(C[C@H]1N[C@@H](CO)[C@@H]1c1ccc(C2=CCCC2)cc1)C(=O)c1ccc(F)cc1,inactive,
CNC(=O)C[C@H]1CC[C@@H]2[C@@H](COc3ccc(NC(=O)Nc4ccc(Cl)cc4)cc3C(=O)N2C)O1,inactive,
C/C=C/c1ccc2c(c1)O[C@H](CN(C)C(=O)c1cnccn1)[C@H](C)CN([C@H](C)CO)S2(=O)=O,inactive,
Cc1cccc(-n2ncc(Cl)c(Cl)c2=O)c1,,-3.19% [at 6 µM]
COc1cccc(NC(=O)N2[C@H](CO)[C@@H](c3ccccc3)[C@H]2CNCC(C)C)c1,inactive,
O=C(COc1ccccc1F)N1CCc2ccccc2C1,inactive,
CCCNC(=O)N1[C@@H]2CN(C(=O)c3ccccc3)c3ccccc3[C@@H]2[C@@H]1CO,inactive,
CNC(=O)C[C@@H]1CC[C@@H]2[C@@H](COc3ccc(NC(=O)Cc4cccs4)cc3C(=O)N2C)O1,inactive,
CCCNC(=O)Nc1ccc2c(c1)C(=O)N(C)[C@H]1CC[C@H](CC(=O)NC3CCC3)O[C@H]1CO2,inactive,
O=c1c2c3c(sc2nc2n1CCC2)CCCC3,inactive,
COCC(=O)Nc1ccc2c(c1)C(=O)N(C)[C@H]1CC[C@@H](CC(=O)NCCCN(C)C)O[C@H]1CO2,inactive,
Cc1ccccc1-c1ccc2c(c1)O[C@@H](CN(C)C(=O)Nc1ccc(F)cc1)[C@@H](C)CN([C@@H](C)CO)S2(=O)=O,inactive,
C[C@@H]1CN([C@H](C)CO)S(=O)(=O)c2ccc(-c3ccccc3)cc2O[C@@H]1CN(C)C(=O)c1ccc2c(c1)OCO2,inactive,
Cc1nc(C)c(C(=O)Nc2ccc(Oc3ccccc3)cc2)o1,inactive,
C=CCNC(=S)NNC(=O)c1cccn(Cc2ccc(Cl)c(Cl)c2)c1=O,inactive,
CCCC(=O)Nc1ccc2c(c1)C(=O)N(C)[C@@H]1CC[C@H](CC(=O)NCc3cccc(F)c3)O[C@H]1CO2,inactive,
CN1C(=O)c2cc(NC(=O)Cc3ccccc3)ccc2OC[C@H]2O[C@H](CC(=O)O)CC[C@H]21,inactive,
COc1ccccc1CNc1nc(Nc2ccccc2Cl)c2sccc2n1,inactive,

Structure (SMILES),outcome,"activity change, negative = cytotoxicity"
c1ccc(-n2nnnc2NCCc2c[nH]c3ccccc23)cc1,inactive,
CCCNC(=O)N1[C@H](CNC(=O)c2ccc(F)cc2)[C@H](c2ccccc2)[C@@H]1CO,inactive,
CC(C)Oc1ccc(C(CCN)C2CCCCC2)cc1 (centres undefined),inactive,
COCC(=O)N(C)C[C@H]1[C@H](c2ccccc2)[C@@H](CO)N1C(=O)NC(C)C,inactive,
CC(C)OCCCNC(=O)c1ccncc1,inactive,
Cc1ccc(-c2cnc3c(c2)C(=O)N([C@H](C)CO)C[C@@H](C)[C@H](CN(C)CC2CCCCC2)O3)cc1,inactive,
Cc1nn(C)cc1NC(=O)C[C@H]1CC[C@@H]2[C@H](COc3ccc(NC(=O)Nc4cccc(Cl)c4)cc3C(=O)N2C)O1,inactive,
Cc1nn(C)cc1NC(=O)C[C@H]1CC[C@H]2[C@H](COc3ccc(NC(=O)c4cccc(F)c4)cc3C(=O)N2C)O1,inactive,
CN1[C@@H](CO)[C@@H]2c3ccccc3N(C(=O)Nc3cc(F)ccc3F)C[C@@H]21,inactive,
CN(C)CCNc1ncnc2c1sc1nc(-c3ccccc3)c3c(c12)CCCC3,inactive,
CC(=O)N(C)C[C@@H]1[C@@H](c2ccc(-c3cccc(C#N)c3)cc2)[C@H](CO)N1C(C)=O,inactive,
COc1ccc(S(=O)(=O)N(C)C[C@@H]2Oc3cc(-c4cccc(F)c4)ccc3S(=O)(=O)N([C@H](C)CO)C[C@H]2C)cc1,inactive,
COc1cccc(CNC(=O)C[C@@H]2CC[C@H]3[C@H](COc4ccc(NS(=O)(=O)c5ccccc5F)cc4C(=O)N3C)O2)c1,inactive,
C[C@H]1CN([C@@H](C)CO)C(=O)c2cc(-c3ccc(C#N)cc3)cnc2O[C@H]1CN(C)C(=O)Nc1ccc(C(F)(F)F)cc1,inactive,
COCC(=O)N(C)C[C@H]1Oc2cc(-c3ccccc3F)ccc2S(=O)(=O)N([C@@H](C)CO)C[C@@H]1C,inactive,
COc1cccc(-c2nc(NCCN3CCOCC3)c3ccccc3n2)c1O,inactive,
COCC(=O)N(C[C@H]1[C@H](c2ccccc2)[C@H](CO)N1C(=O)NC(C)C)C(C)C,inactive,
CC(C)NC(=O)Nc1ccc2c(c1)C(=O)N(C)[C@H]1CC[C@H](CC(=O)NCC(F)(F)F)O[C@H]1CO2,inactive,
CNC(=O)C[C@H]1CC[C@@H]2[C@@H](COc3ccc(NC(=O)c4cccc(OC)c4)cc3C(=O)N2C)O1,inactive,
